# Test results reported in PubChem BioAssay (EPA / NIEHS).
# Values joined by “and” are separate entries in the source; they are usually repeats but may differ in a detail not shown here. Equal entries are not always repeated. Active and inactive are the calls of the source. How the source made its calls: active means hit-call score of the fitted dose curve at least 0.9, where 1 is the maximum; inactive means score below 0.9.
# Experiments:
# [1] = CEETOX_H295R_PROG: CeeTox H295R High-throughput Steroidogenesis Assay for Progesterone (PROG) (AID 2283442); conditions: actives raise or lower the signal;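 on AC50: human H295R adrenal cells primed with 10 µM forskolin before dosing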
# Procedure, shortened: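 Progesterone secreted by human H295R cells was measured by LC-MS/MS following 48 h chemical exposure at 0.1% DMSO, preceded by 48 h forskolin (10 uM) stimulation. Same-well MTT viability; cytotoxic concentrations diluted 10- or 100-fold and retested.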
# [2] = read-out: Tumor necrosis factor receptor superfamily member 6 (Homo sapiens) (UniProt P25445); assay: LTEA_HepaRG_FAS: Life Technologies and Expression Analysis (LTEA) Assay for Fas cell surface death receptor (FAS) using HepaRG (AID 2283447); conditions: mRNA level, 48 h; actives raise or lower the signal
# Procedure, shortened: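 Differentiated human HepaRG cells, pre-cultured 48 h, were exposed in duplicate for 48 h to 8-point half-log concentrations (top 100 uM, 0.5% DMSO) in serum-free induction medium; FAS mRNA measured by qRT-PCR, normalized to ACTB/GAPDH/POLR2A, bidirectional fit versus DMSO.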
# [3] = read-out: Fatty acid synthase (Homo sapiens) (UniProt P49327); assay: LTEA_HepaRG_FASN: Life Technologies and Expression Analysis (LTEA) Assay for Fatty Acid Synthase (FASN) using HepaRG (AID 2283448); conditions: mRNA level, 48 h; actives raise or lower the signal
# Procedure, shortened: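 FASN expression changes, up or down relative to 0.5% DMSO, were measured by qRT-PCR in human HepaRG cells after 48 h treatment with chemicals at eight concentrations (half-log steps from 100 uM).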
# [4] = read-out: Cyclin D2 (CCND2), CCND2 (gene 894); assay: LTEA_HepaRG_CCND2: Life Technologies and Expression Analysis (LTEA) Assay for Cyclin D2 (CCND2) using HepaRG (AID 2283449); conditions: mRNA level, 48 h; actives raise or lower the signal;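 further: CCND2 transcript measured by TaqMan qRT-PCR and normalised to three housekeeping genes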
# Procedure, shortened: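 Differentiated human HepaRG cells were exposed for 48 h in serum-free induction medium to eight half-log concentrations topping at 100 uM (0.5% DMSO vehicle). CCND2 mRNA was quantified by TaqMan qRT-PCR, normalised to ACTB, GAPDH and POLR2A, and fitted bidirectionally against DMSO.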
# [5] = read-out: Cyclin Dependent Kinase Inhibitor 1A (CDKN1A), CDKN1A (gene 1026); assay: LTEA_HepaRG_CDKN1A: Life Technologies and Expression Analysis (LTEA) Assay for Cyclin Dependent Kinase Inhibitor 1A (CDKN1A) using HepaRG (AID 2283450); conditions: mRNA level, 48 h; actives raise or lower the signal
# Procedure, shortened: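 Expression quantified by Fluidigm qRT-PCR with ACTB, GAPDH and POLR2A normalization, fitted bidirectionally against 0.5% DMSO. Cells: HepaRG, plated 48 h then treated 48 h in serum-free induction medium, top concentration 100 uM with half-log dilutions.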
# [6] = read-out: Cyclin D1 (CCND1), CCND1 (gene 595); assay: LTEA_HepaRG_CCND1: Life Technologies and Expression Analysis (LTEA) Assay for Cyclin D1 (CCND1) using HepaRG (AID 2283451); conditions: mRNA level, 48 h; actives raise or lower the signal;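 on AC50: TaqMan qRT-PCR transcript level normalised to ACTB GAPDH and POLR2A housekeeping genes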
# Procedure, shortened: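 Expression of CCND1 was quantified by qRT-PCR on Fluidigm arrays using ACTB, GAPDH and POLR2A as reference genes. HepaRG cultures, plated 48 h beforehand, were dosed for 48 h at up to 100 uM (half-log, 8 points) in 0.5% DMSO.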
# [7] = read-out: catalase (CAT), CAT (gene 847); assay: LTEA_HepaRG_CAT: Life Technologies and Expression Analysis (LTEA) Assay for catalase (CAT) using HepaRG (AID 2283452); conditions: mRNA level, 48 h; actives raise or lower the signal;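 on AC50: TaqMan qRT-PCR signal normalized to ACTB GAPDH and POLR2A housekeeping genes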
# Procedure, shortened: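 Differentiated HepaRG cells in serum-free induction medium were dosed 48 h in duplicate, eight half-log concentrations from 100 uM in 0.5% DMSO. Transcript measured by TaqMan qRT-PCR, normalised to ACTB/GAPDH/POLR2A, fitted bidirectionally against DMSO.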
# [8] = read-out: flavin-containing dimethylaniline monooxygenases 3 (FMO3), FMO3 (gene 2328); assay: LTEA_HepaRG_FMO3: Life Technologies and Expression Analysis (LTEA) Assay for flavin-containing dimethylaniline monooxygenases 3 (FMO3) using HepaRG (AID 2283453); conditions: mRNA level, 48 h; actives raise or lower the signal
# Procedure, shortened: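 Differentiated HepaRG cells in serum-free induction medium, exposed 48 h in duplicate to 8 half-log concentrations up to 100 uM in 0.5% DMSO. FMO3 mRNA by qRT-PCR, normalized to ACTB, GAPDH, POLR2A; bidirectional fit vs DMSO.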
# [9] = read-out: Cytochrome P450 (CYP1A1), CYP1A1 (gene 1543); assay: LTEA_HepaRG_CYP1A1: Life Technologies and Expression Analysis (LTEA) Assay for Cytochrome P450 (CYP1A1) using HepaRG (AID 2283454); conditions: mRNA level, 48 h; actives raise or lower the signal
# Procedure, shortened: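 CYP1A1 transcript levels measured by Fluidigm qRT-PCR against three housekeeping genes, 48 h after chemical dosing of human HepaRG cells (highest concentration 100 uM, half-log steps, 0.5% DMSO vehicle). Gain or loss of signal fitted relative to DMSO.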
# [10] = read-out: CFLAR gene, CFLAR (gene 8837); assay: LTEA_HepaRG_CFLAR: Life Technologies and Expression Analysis (LTEA) Assay for CFLAR gene using HepaRG (AID 2283455); conditions: mRNA level, 48 h; actives raise or lower the signal
# Procedure, shortened: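 HepaRG cells were plated for 48 h, switched to serum-free induction medium, then exposed in duplicate for 48 h to 8 concentrations (top 100 uM, half-log steps, 0.5% DMSO). CFLAR mRNA was measured by qRT-PCR, normalized to ACTB, GAPDH and POLR2A.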
# Fatty acid synthase (Homo sapiens), sequence (P49327 whole entry, looked up): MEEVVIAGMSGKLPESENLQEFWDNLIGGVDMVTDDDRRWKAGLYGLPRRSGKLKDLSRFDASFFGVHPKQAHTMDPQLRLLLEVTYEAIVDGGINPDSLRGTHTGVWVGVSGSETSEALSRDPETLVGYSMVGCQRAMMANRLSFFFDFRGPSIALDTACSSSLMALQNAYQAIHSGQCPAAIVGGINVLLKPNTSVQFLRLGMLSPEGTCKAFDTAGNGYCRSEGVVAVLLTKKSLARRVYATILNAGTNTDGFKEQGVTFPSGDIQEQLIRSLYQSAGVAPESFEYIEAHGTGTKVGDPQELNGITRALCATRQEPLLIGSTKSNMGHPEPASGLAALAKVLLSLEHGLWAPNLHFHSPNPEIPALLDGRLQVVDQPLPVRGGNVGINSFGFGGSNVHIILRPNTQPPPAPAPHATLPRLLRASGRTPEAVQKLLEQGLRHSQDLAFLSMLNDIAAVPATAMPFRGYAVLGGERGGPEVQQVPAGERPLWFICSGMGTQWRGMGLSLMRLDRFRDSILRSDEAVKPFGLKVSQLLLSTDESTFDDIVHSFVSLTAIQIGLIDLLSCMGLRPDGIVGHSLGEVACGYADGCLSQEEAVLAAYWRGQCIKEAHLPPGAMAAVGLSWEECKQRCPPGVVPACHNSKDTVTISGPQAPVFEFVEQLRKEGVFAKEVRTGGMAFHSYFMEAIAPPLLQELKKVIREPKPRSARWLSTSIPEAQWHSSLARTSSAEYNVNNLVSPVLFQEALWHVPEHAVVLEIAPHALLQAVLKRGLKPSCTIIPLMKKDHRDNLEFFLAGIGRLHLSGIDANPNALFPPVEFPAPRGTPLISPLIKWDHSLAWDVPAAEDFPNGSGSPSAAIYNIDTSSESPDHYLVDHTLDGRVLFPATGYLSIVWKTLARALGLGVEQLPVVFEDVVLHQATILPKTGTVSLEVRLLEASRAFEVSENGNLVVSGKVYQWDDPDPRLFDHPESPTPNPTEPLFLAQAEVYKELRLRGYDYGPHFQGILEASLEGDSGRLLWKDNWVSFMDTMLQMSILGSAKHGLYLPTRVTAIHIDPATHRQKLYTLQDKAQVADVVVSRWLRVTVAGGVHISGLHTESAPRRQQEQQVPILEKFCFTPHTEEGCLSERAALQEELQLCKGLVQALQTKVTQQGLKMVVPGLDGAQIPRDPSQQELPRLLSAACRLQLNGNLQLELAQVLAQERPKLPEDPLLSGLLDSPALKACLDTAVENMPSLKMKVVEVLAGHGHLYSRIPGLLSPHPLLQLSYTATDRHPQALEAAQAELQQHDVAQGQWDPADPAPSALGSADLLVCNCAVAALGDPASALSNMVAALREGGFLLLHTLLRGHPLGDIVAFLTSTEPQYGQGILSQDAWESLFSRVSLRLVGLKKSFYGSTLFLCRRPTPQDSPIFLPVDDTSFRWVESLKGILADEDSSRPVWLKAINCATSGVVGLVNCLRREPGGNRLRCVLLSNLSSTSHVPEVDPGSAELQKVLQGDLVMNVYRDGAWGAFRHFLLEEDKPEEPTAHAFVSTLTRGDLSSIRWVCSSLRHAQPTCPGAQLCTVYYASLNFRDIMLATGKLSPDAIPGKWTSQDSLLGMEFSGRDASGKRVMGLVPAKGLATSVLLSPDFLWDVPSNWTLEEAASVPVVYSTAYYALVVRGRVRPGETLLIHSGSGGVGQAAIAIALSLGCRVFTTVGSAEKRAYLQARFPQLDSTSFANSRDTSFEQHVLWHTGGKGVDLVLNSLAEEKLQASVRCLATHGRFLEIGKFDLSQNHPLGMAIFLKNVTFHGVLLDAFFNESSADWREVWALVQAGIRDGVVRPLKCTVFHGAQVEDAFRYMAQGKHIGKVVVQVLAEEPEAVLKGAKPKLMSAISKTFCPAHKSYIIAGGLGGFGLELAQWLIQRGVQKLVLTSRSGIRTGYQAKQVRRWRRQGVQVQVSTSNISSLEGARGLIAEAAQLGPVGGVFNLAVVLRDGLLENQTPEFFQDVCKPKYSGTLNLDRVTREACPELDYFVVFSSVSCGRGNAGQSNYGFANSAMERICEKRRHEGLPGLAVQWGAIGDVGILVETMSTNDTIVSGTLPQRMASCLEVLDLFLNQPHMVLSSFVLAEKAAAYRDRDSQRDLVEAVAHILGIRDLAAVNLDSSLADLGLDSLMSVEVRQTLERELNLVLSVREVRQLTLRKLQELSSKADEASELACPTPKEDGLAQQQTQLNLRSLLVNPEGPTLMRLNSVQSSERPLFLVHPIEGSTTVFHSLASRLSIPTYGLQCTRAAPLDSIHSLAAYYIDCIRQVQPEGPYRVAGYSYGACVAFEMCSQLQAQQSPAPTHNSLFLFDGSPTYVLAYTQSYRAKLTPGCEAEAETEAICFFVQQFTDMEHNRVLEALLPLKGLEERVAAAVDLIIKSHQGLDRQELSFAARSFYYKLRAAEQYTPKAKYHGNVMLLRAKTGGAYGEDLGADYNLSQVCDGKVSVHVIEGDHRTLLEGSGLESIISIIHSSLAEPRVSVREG
compound,measurement,setting,value
Cc1cccc(C)c1N,outcome,[1],inactive
same,outcome,[2],inactive
same,outcome,[3],inactive
same,outcome,[4],inactive
same,outcome,[5],inactive
same,outcome,[6],inactive
same,outcome,[7],inactive
same,outcome,[8],inactive
same,AC50,[9],51.8 µM (active)
same,outcome,[10],inactive
N#Cc1ccc(N(CC(N)=O)CC(F)(F)F)cc1C(F)(F)F,outcome,[1],inactive
same,outcome,[2],inactive
same,outcome,[3],inactive
same,outcome,[4],inactive
same,outcome,[5],inactive
same,outcome,[6],inactive
same,outcome,[7],inactive
same,outcome,[8],inactive
same,AC50,[9],50 µM (active)
same,outcome,[10],inactive
CC#Cc1cc(C)nc(Nc2ccccc2)n1,outcome,[1],inactive
same,outcome,[2],inactive
same,AC50,[3],1.83 µM (active)
same,outcome,[4],inactive
same,AC50,[5],80.1 µM (active)
same,AC50,[6],13.3 µM (active)
same,outcome,[7],inactive
same,AC50,[8],21.8 µM (active)
same,AC50,[9],13.8 µM (active)
same,outcome,[10],inactive
Oc1c(Cl)c(Cl)c(Cl)c(Cl)c1Cl,AC50,[2],6.31 µM (active)
same,AC50,[3],1.87 µM (active)
same,outcome,[4],inactive
same,outcome,[5],inactive
same,outcome,[6],inactive
same,AC50,[7],2.73 µM (active)
same,AC50,[8],4.5 µM (active)
same,AC50,[9],7.23 µM (active)
same,AC50,[10],2.17 µM (active)
CCSC(=O)N(CC)C1CCCCC1,outcome,[1],inactive
same,outcome,[2],inactive
same,outcome,[3],inactive
same,outcome,[4],inactive
same,outcome,[5],inactive
same,outcome,[6],inactive
same,outcome,[7],inactive
same,outcome,[8],inactive
same,outcome,[9],inactive
same,outcome,[10],inactive
ClC1=C(Cl)[C@]2(Cl)[C@@H]3[C@H]4C[C@H]([C@@H]5O[C@H]45)[C@@H]3[C@@]1(Cl)C2(Cl)Cl,AC50,[1],3 µM (active)
same,outcome,[2],inactive
same,AC50,[3],87.6 µM (active)
same,outcome,[5],inactive
same,outcome,[6],inactive
same,AC50,[7],13.3 µM (active)
same,AC50,[8],50 µM (active)
same,outcome,[9],inactive
same,outcome,[10],inactive
CCC(C)(CC)c1cc(NC(=O)c2c(OC)cccc2OC)on1,outcome,[1],inactive
same,outcome,[2],inactive
same,AC50,[3],33.8 µM (active)
same,outcome,[4],inactive
same,outcome,[5],inactive
same,outcome,[6],inactive
same,outcome,[7],inactive
same,outcome,[8],inactive
same,AC50,[9],10.2 µM (active)
same,outcome,[10],inactive
C[C@]12CCC(=O)C=C1CC[C@@H]1[C@@H]2CC[C@@]2(C)[C@H]1CC[C@]2(C)O,outcome,[1],inactive
same,outcome,[2],inactive
same,AC50,[3],66.1 µM (active)
same,outcome,[4],inactive
same,AC50,[5],79.9 µM (active)
same,outcome,[6],inactive
same,outcome,[7],inactive
same,AC50,[8],66 µM (active)
same,outcome,[9],inactive
same,outcome,[10],inactive
Cc1cc(-c2ccc(N)c(C)c2)ccc1N,AC50,[1],2.96 µM (active) and 31.1 µM (active)
same,outcome,[2],inactive
same,AC50,[3],25.1 µM (active)
same,outcome,[4],inactive
same,outcome,[5],inactive
same,outcome,[6],inactive
same,outcome,[7],inactive
same,AC50,[8],25.1 µM (active)
same,AC50,[9],20.3 µM (active)
same,outcome,[10],inactive
NS(=O)(=O)C(F)(F)C(F)(F)C(F)(F)C(F)(F)C(F)(F)C(F)(F)C(F)(F)C(F)(F)F,outcome,[1],inactive
same,outcome,[2],inactive
same,AC50,[3],12.9 µM (active)
same,outcome,[4],inactive
same,AC50,[5],1.8 µM (active)
same,AC50,[6],50 µM (active)
same,AC50,[7],9.12 µM (active)
same,AC50,[8],11.8 µM (active)
same,AC50,[9],13.8 µM (active)
same,AC50,[10],7.67 µM (active)
CCOC(=O)C(O)(c1ccc(Cl)cc1)c1ccc(Cl)cc1,outcome,[2],inactive
same,outcome,[3],inactive
same,outcome,[4],inactive
same,outcome,[5],inactive
same,outcome,[6],inactive
same,outcome,[7],inactive
same,outcome,[8],inactive
same,AC50,[9],47.1 µM (active)
same,outcome,[10],inactive
CCOP(=S)(OCC)SCSC(C)(C)C,outcome,[1],inactive
same,outcome,[2],inactive
same,outcome,[3],inactive
same,outcome,[4],inactive
same,outcome,[5],inactive
same,outcome,[6],inactive
same,outcome,[7],inactive
same,outcome,[8],inactive
same,outcome,[9],inactive
same,outcome,[10],inactive
CCNc1nc(NC(C)C)nc(SC)n1,outcome,[1],inactive
same,outcome,[2],inactive
same,outcome,[5],inactive
same,outcome,[6],inactive
same,outcome,[7],inactive
same,AC50,[8],50 µM (active)
same,AC50,[9],19.8 µM (active)
same,outcome,[10],inactive
Nn1cnnc1,outcome,[2],inactive
same,outcome,[3],inactive
same,outcome,[4],inactive
same,outcome,[5],inactive
same,outcome,[6],inactive
same,outcome,[7],inactive
same,outcome,[8],inactive
same,AC50,[9],50 µM (active)
same,outcome,[10],inactive
c1cc2ccc3cccc4ccc(c1)c2c34,AC50,[1],13.9 µM (active)
same,outcome,[2],inactive
same,outcome,[3],inactive
same,AC50,[4],5 µM (active)
same,outcome,[5],inactive
same,outcome,[6],inactive
same,outcome,[7],inactive
same,outcome,[8],inactive
same,AC50,[9],24.3 µM (active)
same,outcome,[10],inactive
